# According to PubChem BioAssay AID2685 (National Center for Advancing Translational Sciences (NCATS), 2010):
# About 2,100 (0.66%) of roughly 320,000 compounds were called active. Another 53% or so got no clear call; they are omitted. Calls follow the shape of the dose curve; as a rule, active = well fitted inhibition curve with a large enough effect in the signal ratio, with a control signal flat (not every such curve was filed as active); inconclusive = small, poorly fitted or top-dose-only effect, or effect the other way, or a change in a side signal; inactive = flat fitted curve, though single readings scatter; the % refers to the signal ratio. The full list was thinned out, with actives kept by preference.
# Assay: qHTS Assay for Lipid Storage Modulators in Drosophila S3 Cells;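 as to cell number change: cells counted by Cell Tracker Red CMTPX staining in the red channel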; as to lipid storage change, negative = inhibition: % is scaled to controls: 0 for no effect and ±100 for the full control effect
# Settings: BODIPY lipid droplet fluorescence, 18-24 h, cells fed with added oleic acid; cell number change: measured here: cell count max response; series mostly up to 46.1 µM; lipid storage change, negative = inhibition: at the top concentration
# Method in brief: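 Drosophila S3 cells loaded with oleic acid (400 uM, as added) and compounds at several concentrations; lipid droplets imaged by 488-nm laser-scanning cytometry, 500–530 nm intensity and object ratio to cell channel. Percent activity normalized to 20 uM Triacsin C.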
# Potency is read from the fitted curve at half-maximal effect.
Structure (SMILES),outcome,cell number change,"lipid storage change, negative = inhibition",Potency
CN1CCN(CC(=O)Nc2nc(-c3c[nH]c4ccccc34)cs2)CC1,,-11.4%,17.6% (inactive),
COc1ccc(N2CCN(C(=O)c3ccc4nc(N5CCCCC5)sc4c3)CC2)cc1,inactive,,,
COc1ccccc1/C=C/C(C)=O,,3.8%,0.161% (inactive),
CCc1cccc(CC)c1NC(=O)COC(=O)CC1c2ccccc2CCN1S(=O)(=O)c1ccccc1 (configuration not stated),,0.0752%,-0.415% (inactive),
CC(=O)N(CCC(c1ccco1)C(C)C)Cc1ccc(OC(C)C)cc1 (configuration not stated),inactive,-2.37%,,
COc1ccc(NS(=O)(=O)c2ccc3oc(=S)[nH]c3c2)cc1,,5.85%,-21.1% (inactive),
CCO[C@H]1OC(C(=O)NCc2nc3ccccc3[nH]2)=C[C@@H](C2CCCCC2)[C@@H]1CCCO,,-1.73%,-4.55% (inactive),
Cc1ccc2occ(/C=N/NC(=O)c3ccccc3Br)c(=O)c2c1,inactive,,,
CCC(C)N1C(=O)S/C(=C/c2ccc(N3CCOCC3)cc2C)C1=O (configuration not stated),,12.1%,11.5% (inactive),
CCn1c(=O)n(CC)c2cc(N3CCCC3)c(NC(=O)c3cc(Cl)ccc3OC)cc21,,-12.8%,,5.8 µM (active)
Cc1nnc(N/N=C/c2ccco2)n1N,,-14%,-2.72% (inactive),
CC(=O)NC(Cc1ccccc1)C(=O)OCC(=O)c1ccc(F)cc1 (configuration not stated),,,-27.4% (inactive),
O=C(Cc1cccs1)N(CC1CCCO1)C1(C(=O)NC2CCCC2)CCCCC1 (configuration not stated),,-0.501%,-0.959% (inactive),
CCOC(=O)c1cc(C)n(-n2cnnc2)c1C,,1.94%,,10.3 µM (active)
COCCN(C(=O)CCC(=O)Nc1nccs1)C(C(=O)NC(C)(C)C)c1ccc(F)cc1 (configuration not stated),,9.66%,-2.68% (inactive),
O=C1c2ccccc2CN1Cc1ccccc1,,10.2%,13.6% (inactive),
COC(=O)/C=C1\SC(=Nc2ccccc2)NC1=O,,10.6%,-66.9% (inactive),
Nc1c(C(=O)NCC2CCCO2)sc2nc3c(c(-c4ccco4)c12)CC/C3=C\c1ccco1 (configuration not stated),,3.45%,,8.2 µM (active)
CCOC(=O)C1CCN(CC(=O)c2c(C)[nH]c3ccccc23)CC1,inactive,,,
C=CCn1c(CNC(=O)c2ccccc2F)nnc1SCC(=O)NC(C)c1ccccc1 (configuration not stated),,1.35%,9.08% (inactive),
Cc1cc(=O)oc2cc(OC(C)C(=O)Nc3ccc(N4CCOCC4)cc3)ccc12 (configuration not stated),,,20.2% (inactive),
COc1cc(C(=O)NCCc2ccc(F)cc2)c([N+](=O)[O-])cc1OC,,,-7.12% (inactive),
CC(=O)Nc1cccc(C(=O)/C=C/c2ccc[nH]2)c1,,9.89%,-0.805% (inactive),
COc1ccccc1NC(=O)C1=C(C)Nc2nnnn2C1c1cc(Br)ccc1OC (configuration not stated),,1.78%,-8.87% (inactive),
CC(C)Oc1ccc(C(=O)Nc2c3c(nn2C(C)(C)C)CS(=O)(=O)C3)cc1,,,-14.1% (inactive),

Structure (SMILES),outcome,cell number change,"lipid storage change, negative = inhibition",Potency
O=C(/C=C/c1ccco1)N(Cc1ccccc1F)C1CCS(=O)(=O)C1 (configuration not stated),,19.4%,23.1% (inactive),
CN(C)c1ccc(NC(=O)C[n+]2ccccc2)cc1,,22.5%,22.6% (inactive),
Cc1ccc(C2=NNC(=O)C(P(=O)(c3ccccc3)c3ccccc3)C2)cc1 (configuration not stated),,21.3%,23.4% (inactive),
CCC(=O)Nc1ccc(Oc2ccc3c(c2)C(=O)NC3=O)cc1,inactive,-7.29%,,
COc1ccc(-c2[nH]ncc2CN(C)C(C)c2cccs2)c(F)c1 (configuration not stated),,8.77%,2.81% (inactive),
COc1ccc(NC(=O)[C@@H](NC(=O)c2ccccc2)C(C)C)cc1S(=O)(=O)N1CCCCC1,,-2.25%,-1.46% (inactive),
CCCc1cc(=O)oc2cc(C)cc(OC(C)C(=O)NCCCN3CCOCC3)c12 (configuration not stated),inactive,6.42%,,
COc1ccc(Br)cc1C(=O)NC(=S)Nc1ccc2[nH]c(=O)[nH]c2c1,inactive,-29.5%,,
CCN(CC)CCCNC(=O)C1CCCN(c2nnc(N3CCCC3=O)s2)C1 (configuration not stated),,-17%,,25.9 µM (active)
COc1ccc(C(=O)Nc2ccc(NC(C)=O)cc2)cc1S(=O)(=O)N1CCCCC1C (configuration not stated),,-5.58%,-18.6% (inactive),
CCOc1ccc(-c2ccc(NS(=O)(=O)c3cc([N+](=O)[O-])c(C)c([N+](=O)[O-])c3)cc2)nn1,,-5.38%,,23.1 µM (active)
COc1ccc(C2=NS(=O)(=O)N(C)C(C(=O)Nc3ccc(C(C)=O)cc3)=C2)cc1OC,,3.67%,0.308% (inactive),
COc1ccc(Nc2nnc(SCC(=O)Nc3ccc4[nH]c(=O)[nH]c4c3)s2)cc1,,-17.1%,-11.5% (inactive),
COCC(C)n1c(C)cc(C(=O)COC(=O)CN=C2NS(=O)(=O)c3ccccc32)c1C (configuration not stated),,10.7%,-7.81% (inactive),
CC(C)C(NC(=O)c1ccccc1)C(=O)OCn1nnc2ccccc2c1=O (configuration not stated),,-15.7%,,16.4 µM (active)
O=C(CN1CCc2ccccc21)NC(=O)NCc1ccco1,,0.297%,,6.51 µM (active)
COc1ccc(NC(=O)c2ccc(NCCCN3CCOCC3)c([N+](=O)[O-])c2)cc1,,0.55%,9.93% (inactive),
CCCCC(O)(CCCC)C(=O)NN(C(=O)OCC)c1ccccc1,,11.1%,-7.04% (inactive),
CC(=O)N/N=C(\C)CC(=O)Nc1cccc(C(F)(F)F)c1,,5.44%,-3.97% (inactive),
Cc1cc(OCC(=O)NCCCn2ccnc2)c2c(C)c(C)c(=O)oc2c1,,,,13 µM (active)
CC(=O)Nc1ccc(S(=O)(=O)NCC(=O)OCC(=O)N2CCCc3ccccc32)cc1,,-6.74%,17.9% (inactive),
COc1ccc(Cn2c(CCC(=O)N3CCN(c4ccccn4)CC3)nc3ncccc3c2=O)cc1,,-8.69%,7.18% (inactive),
CCn1cc(S(=O)(=O)NC(C)c2cc(OC)ccc2OC)cn1 (configuration not stated),,5.77%,-0.989% (inactive),
O=C(O)C1CC=CCC1C(=O)NCCc1ccccc1 (configuration not stated),,3.33%,,23.1 µM (active)
Cn1c(=O)c2c(nc(SCc3ccccn3)n2C)n(C)c1=O,,-19.6%,14.3% (inactive),
